MK inhibit – inhibitors of Streptococcus pneumoniae mevalonate kinase; purified MK, PK/LDH-coupled NADH absorbance 340 nm; AID 555; inhibition, % at 10 µM; 65,000 compounds, 0.48% hits;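 active = ranked among the strongest by inhibition in the single 10 µM screen, a fixed top-ranked set picked for dose follow-up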
Autofluor 339 – intrinsic fluorescence of library compounds, ex339/em460 – biochemical, MLSMR library, data from DPM-DC assay, artefact control, profiling panel; compound autofluorescence, ex339/em460 nm, NADH buffer; stronger effect = higher value; 1 = no-compound wells, NADH background; AID 709; 65,000 compounds, 5.5% hits; fluorescence fold increase at 10 µM;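 active = at 10 µM, mean starting fluorescence two-fold or more over control wells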;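 also: signal is the first read of a kinetic run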
A340 absorber – compound absorbs light at 340 nm; AID 708; 65,000 tested, under 10 active; compound absorbance at 340 nm, fold over control; fold change at 10 µM;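 active = at 10 µM dose, initial 340 nm absorbance at least 2 fold that of control wells; inactive = change under 2 fold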;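 also: initial absorbance extrapolated from kinetic A340 decline of NADH oxidation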
Spn PMK inh – S. pneumoniae PMK inhibition; AID 539; 65,000 compounds, 0.49% hits; purified PMK, PK/LDH-coupled NADH absorbance 340 nm; inhibition, % at 10 µM;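 active = top-ranked compounds by inhibition in the single 10 µM screen, taking a fixed number of the strongest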
DPM-DC inhibit – blocks S. pneumoniae diphosphomevalonate decarboxylase | purified DPM-DC, PK/LDH coupled NADH fluorescence | calls only at 10 µM | 65,000 compounds, 0.49% hits | AID 556;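 active = the 320 compounds with the highest percent inhibition in the single-dose primary screen, excluding strongly autofluorescent ones, cut at about 32% in these data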;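 also: kinetic rate of NADH fluorescence loss reporting ADP formed by the decarboxylase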
NADH coupling – blocks coupling enzymes of NAD/NADH assays. coupled PK/LDH NADH assays, four targets. IC50, µM (series often up to 10 µM). AID 774. 65,000 compounds, 0.02% hits;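 active = single-dose screening hits from any of four coupled enzyme assays that gave an IC50 when retested across doses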;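 also: the DPM-DC format reads NADH fluorescence rather than 340 nm absorbance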
Large screens that a line does not name were inactive. Hits are enriched below; roughly 6.3% of the tested compounds scored in any of these assays.

CCC(C)c1ccc2oc(-c3ccc(NC(=O)Cn4cnc5c(=O)n(C)c(=O)n(C)c54)cc3)nc2c1 (stereo not drawn)	Autofluor 339 3.7 (not shown: DPM-DC inhibit)
C=CCn1c(=O)c(C(=O)Nc2nnc(C)s2)c(O)c2ccccc21	none
Cc1nn(C)c(C)c1CN(C)C(=O)c1cc2nc(-c3ccco3)cc(C(F)(F)F)n2n1	Autofluor 339 2.5
CCCCCn1c(C(C)NC(=O)CCC)nc2ccccc21 (stereo not drawn)	none
CCC(=O)N1CCc2cc(Br)cc(S(=O)(=O)NCC3CCCN3CC)c21 (stereo not drawn)	none
CCOC(=O)C1CCN(C(=O)Nc2ccc(Cl)cc2Cl)CC1	none
Cc1cc2nn(-c3cccc4ccccc34)nc2cc1N	Autofluor 339 3.58 (not shown: DPM-DC inhibit)
COC(=O)c1nc(-c2ccc(C)cc2)oc1N(C)C	Autofluor 339 5 (not shown: DPM-DC inhibit)
Nc1ccc2nn(-c3cccc4ccccc34)nc2c1	Autofluor 339 2.19 (not shown: DPM-DC inhibit)
Fc1ccc(-c2nc3nc4ccccc4nc3n2Cc2ccco2)cc1	none
O=C(NCc1n[nH]c(=S)n1-c1ccccc1)c1ccco1	MK inhibit 41.0
COc1cccc2[nH]c3c(N4CCN(Cc5ccc6c(c5)OCO6)CC4)ncnc3c12	Autofluor 339 3.9 (not shown: DPM-DC inhibit)
CCCCn1c(NC(C)CC)nc2c1c(=O)[nH]c(=O)n2C (stereo not drawn)	none
COC(=O)c1ccccc1NC(=O)CSc1nnc(CNS(=O)(=O)c2ccc(C)cc2)n1C	none
CCN(CC)c1ccc(C2C(C(=O)Nc3ccccn3)=C(C)NC3=C2C(=O)CC(C)(C)C3)cc1 (stereo not drawn)	none
CCOc1ccc(C2c3c(oc4cc(C)c(C)cc4c3=O)C(=O)N2CCCN(C)C)cc1OC (stereo not drawn)	Spn PMK inh 28.0
COc1ccc(-c2cc(-c3ccccc3)nc(N3CCCC3)n2)cc1OC	Autofluor 339 2.22 (not shown: DPM-DC inhibit)
Cc1ccc2c(c1)N(CC(=O)OC(CC(C)C)C(=O)NC1CCCC1)C(=O)CO2 (stereo not drawn)	none
NC(=O)C1(N2CCCCC2)CCN(Cc2ccccc2Cl)CC1	none
Cc1cc(NC(=O)CCCC(=O)Nc2ccc(F)cc2)no1	none
Cc1ccc2nc(-c3ccc(SCC(=O)O)nc3)[nH]c2c1	Autofluor 339 3.8, DPM-DC inhibit active
CCOc1ccc2[nH]c(=O)c(CN(CCO)C(=O)c3ccc(F)cc3)cc2c1	Autofluor 339 3.4
N#C/C(=C\C1CC=CCC1)c1nc2ccccc2[nH]1 (stereo not drawn)	DPM-DC inhibit active
Cc1cc(NCCCn2ccnc2)n2c(nc3ccccc32)c1C#N	Autofluor 339 3.4 (not shown: DPM-DC inhibit)
CCOC(=O)C(C)Sc1ccc2nnc(-c3ccc(F)cc3)n2n1 (stereo not drawn)	Autofluor 339 2.15
O=c1[nH]c(-c2ccccn2)nc2ccccc12	none
CCOC(=O)C1CCCN(Cc2cc(OC)c(O)c(OC)c2)C1 (stereo not drawn)	MK inhibit 50.0
Cc1nn(Cc2ccc(Cl)cc2Cl)c(C)c1NC(=O)c1nc2n(n1)C(C(F)F)CC(C)N2 (stereo not drawn)	none
C=CCOC(=O)C1CC=CCC1C(=O)Oc1ccc(F)cc1F (stereo not drawn)	none
CCCC(=O)Nc1cc(-c2cn3cccnc3n2)ccc1OC	Autofluor 339 4.5 (not shown: DPM-DC inhibit)
CCC(C)(C)n1nnnc1C(c1cc2cc(C)cc(C)c2[nH]c1=O)N1CCCC1 (stereo not drawn)	none
COCCn1nnnc1CN(Cc1cc2cc(OC)c(OC)cc2[nH]c1=O)C1CCCC1	Autofluor 339 2.7
Cc1nn2cc(-c3ccc(N)cc3)nc2s1	none
O=c1[nH]c2cc3c(cc2cc1C(c1nnnn1Cc1ccccc1)N1CCCc2ccccc21)OCO3 (stereo not drawn)	none
Cc1c(Cc2ccccc2)c(=O)oc2cc(OCc3nn[nH]n3)ccc12	Autofluor 339 3.8 (not shown: DPM-DC inhibit)
Cc1cc(N2CCOCC2)c2c(N)c(Br)cc(C)c2n1	DPM-DC inhibit active
O=C(N1CCC(O)(c2cccnc2)CC1)C12CC3CC(CC(C3)C1)C2	none
CCOc1ccc(-c2nnc(-c3ccco3)o2)cc1OCC	Autofluor 339 3.7 (not shown: DPM-DC inhibit)
O=C(CCN1C(=O)C2C3C=CC(C3)C2C1=O)NC1CCCc2ccccc21 (stereo not drawn)	none
CCN(CC)C(=O)c1sc2nc(-c3ccncc3)[nH]c(=O)c2c1C	Autofluor 339 5 (not shown: DPM-DC inhibit)
O=C(O)CCn1nnc(-c2cccs2)n1	DPM-DC inhibit active
N#Cc1ccc(-c2ccco2)nc1SCc1ccccc1	Autofluor 339 2.1
CCOc1ncccc1C(=O)Nc1ccc(-c2cn3ccsc3n2)cc1	Autofluor 339 2.1 (not shown: DPM-DC inhibit)
O=C1C2CC=C(Cl)CC2C(=O)N1CN(Cc1ccco1)CN1C(=O)C2CC=C(Cl)CC2C1=O (stereo not drawn)	none
O=C(CN1C(=O)c2cccc3cccc1c23)Nc1cccnc1	Autofluor 339 2.1
O=S1(=O)c2cccc3cccc(c23)N1Cc1ccc(-c2nnco2)cc1	Autofluor 339 2.84
Cc1nonc1NC(=O)CSc1ccc(-c2ccccc2)nn1	Spn PMK inh 27
CCOc1ccc2[nH]c(=O)c(C(c3nnnn3CC3CCCO3)N3CCc4ccccc4C3)cc2c1 (stereo not drawn)	Spn PMK inh 28
Cc1noc(C)c1C(=O)Nc1sc(C)c(C)c1C#N	none
CC(C)OCCCn1c(=N)c(C(N)=S)cc2c(=O)n3ccccc3nc21	none
CC1(C)Oc2ccc3ccc(=O)oc3c2-c2cnoc21	Autofluor 339 2.2 (not shown: DPM-DC inhibit)
O=C(CSc1cc(Cl)ccc1Cl)NCC1CCCO1 (stereo not drawn)	Spn PMK inh 25.0
COc1ccc2[nH]c(=O)c(CN(Cc3ccccc3)Cc3nnnn3CC3CCCO3)cc2c1 (stereo not drawn)	Autofluor 339 2.32
COC(=O)c1sc2ccccc2c1N	Autofluor 339 2.1 (not shown: DPM-DC inhibit)
COc1ccc(S(=O)(=O)N(CCCN2CCCC2=O)Cc2cc3cc(C)c(C)cc3[nH]c2=O)cc1	none
COc1ccc(C2Nc3ccccc3C(=O)N2O)cc1OC (stereo not drawn)	none
CCc1c(C)c2cc(Cl)c(O)c(CN3CCCCC3)c2oc1=O	Autofluor 339 2.3 (not shown: DPM-DC inhibit)
Cc1cc2oc(=O)c3c(c2cc1OCc1nn[nH]n1)CCCC3	Autofluor 339 3.3 (not shown: DPM-DC inhibit)
CC(O)c1nc2ccccc2n1Cc1nnc(-c2ccc(Cl)cc2)o1 (stereo not drawn)	none
Cc1cc(C(=O)CSc2nnnn2-c2ccc(Cl)cc2)c(C)n1CC1CCCO1 (stereo not drawn)	DPM-DC inhibit active
CC1SC(=NC(=O)c2ccco2)NC1=O (stereo not drawn)	Spn PMK inh 26
COc1ccc(-c2nn3c(-c4ccco4)nnc3s2)cc1OC	DPM-DC inhibit active
Cn1c(=O)c2ncn(CC(=O)Nc3ccc4oc(-c5cccc6ccccc56)nc4c3)c2n(C)c1=O	Autofluor 339 3.7 (not shown: DPM-DC inhibit)
Cn1c(-c2ccc(CN3CCCCC3)o2)nc2ccccc21	Autofluor 339 2.15
CN(C)C(=O)CSc1nnc(-c2cc(-c3cccs3)nc3ccccc23)o1	Autofluor 339 4.9 (not shown: DPM-DC inhibit)
COc1cc(OC)cc(C(=O)OCc2cc3ccccc3[nH]c2=O)c1	none

Screening data from PubChem.
